In PubChem BioAssay AID463173 (ICCB-Longwood Screening Facility, Harvard Medical School, 2010):
Screen size: about 52,000 compounds; about 4,300 (8.3%) were called active. Shown is part of a subset that was picked to be rich in actives. Values without a mark were called inactive. Cut-off read from the data, not from the text of the source: active = survival mostly below about 52% (no sharp cut-off); inactive = mostly above about 56%.

test system: DeltatarO mutant; assay: S. aureus survival, RN4220 and DeltatarO strains – OD600, teichoic acid synthesis inhibitors, primary screen (AID 463173); settings: S. aureus RN4220 wild type/DeltatarO growth, OD600, 18 h, stronger effect = lower value, screened at 18.75 µg/mL (by protocol)

SMILES | survival
CCOC(=O)c1cnn(-c2ccc(C(=O)Nc3cccc(C(C)=O)c3)cc2)c1N | 55%
Cc1cccc(Nc2nc(-c3ccccc3)nc3ccccc23)c1 | 1% (active)
CCOc1ccccc1CNC(=O)CC(C)n1ccc(C)n1 (stereo unspecified) | 77%
O=C(NCc1ccccc1Cl)C(=O)NCC(c1ccco1)S(=O)(=O)c1cccs1 (stereo unspecified) | 55%
Cc1ccc(C(=O)c2oc3ccccc3c2NC(=O)COc2ccc(C(C)C)cc2)cc1 | 73%
Cc1ccc(Cl)cc1N1CCN(CCCNC(=O)c2nnc(Cc3cccc(Cl)c3)o2)CC1 | 25% (active)
CCN1CCSc2ccc(C(=O)NC(C)c3ccccc3)cc21 (stereo unspecified) | 66%
CCCCNC(=O)c1cc(-c2ccc(Cl)c(Cl)c2)on1 | 45% (active)
Cc1cc(C)n(-c2nc(C)c(C)c(=O)n2CC(=O)Nc2ccc([N+](=O)[O-])cc2)n1 | 77%
Cc1cccc(N2CCN(S(=O)(=O)c3c(C)[nH]c(=O)[nH]c3=O)CC2)c1C | 84%
CCn1c(=O)cc(SCC(=O)NCCc2cc(OC)ccc2OC)c2ccccc21 | 61%
Cc1nc2ccn(Cc3cccnc3)c(=O)c2cc1C(=O)NCc1ccc(Cl)cc1 | 69%
CCN1CCN(c2cc(C)c3cc(NC(=O)/C=C/c4cccc(Cl)c4)ccc3n2)CC1 | 44% (active)
COc1ccc(NC(=O)CSc2nnc(NC(=O)Nc3ccccc3)s2)c(OC)c1 | 47% (active)
O=C(O)c1ccc(NC(=O)c2ccc(Cl)c(S(=O)(=O)N3CCCCCC3)c2)cc1 | 131%
Cc1ccc(NC(=O)/C(C#N)=C/c2cn(CC(=O)NCc3ccco3)c3ccccc23)cc1Cl | 64%
CCCCN(CC)CCNC(=O)Cn1cc2c(n1)-c1c(oc(C(=O)N3CCCC3)c1C)CC2 | 85%
Cc1ccc(NC(=O)c2cnn(-c3ccc(C)c(C)c3)c2C2CCN(C(=O)OC(C)(C)C)CC2)c(C)c1 | 109%
CCN(CC)C(=O)c1sc2c(c1C)c(=O)n(-c1ccc(C)c(C)c1)c(=O)n2CC(=O)Nc1ccc(OC)cc1OC | 78%
CCOC(=O)c1cnc(SCC(=O)OC)nc1N | 95%
Cc1ccn2c(=O)cc(CSc3nnc(C)s3)nc2c1 | 77%
COc1ccccc1NC(=O)CSc1nnc2c(n1)[nH]c1ccccc12 | 77%
Cc1ccc(C)c(CNC(=O)c2sc3ncnc(N(C)C4CCCCC4)c3c2C)c1 | 115%

SMILES | survival
Cc1nc(C)c(-c2ccc(SCC(=O)Nc3ccc(Br)cc3)nn2)s1 | 101%
CCOc1ccc(C(CC(=O)Nc2cc(C)c(Cl)cc2OC)N2Cc3ccccc3C2=O)cc1OC (stereo unspecified) | 70%
CSc1cccc(NS(=O)(=O)c2ccc3[nH]cc(C(=O)N4CCCC4)c(=O)c3c2)c1 | 91%
Cc1ccc(NC(=O)CSc2ncnc3c2sc2ccccc23)cc1C | 113%
NCc1nc2cccnc2n1Cc1ccccc1Cl | 81%
COc1ccc(CCNC(=O)C(C)n2nc(C)c3sc4ccccc4c3c2=O)c(OC)c1 (stereo unspecified) | 58%
COC(=O)c1c(SCC(=O)Nc2ccccc2OC)[nH]c2ccccc2c1=O | 55%
Cc1cc(C)c2c(-n3cccc3)c(C(=O)NCC(C)c3ccccc3)sc2n1 (stereo unspecified) | 86%
CN(C)c1ccc(C(CNC(=O)c2c(F)cccc2Cl)N2CCOCC2)cc1 (stereo unspecified) | 25% (active)
COc1ccc(-c2nsc(NC(=O)c3cccc(OC)c3)n2)cc1 | 85%
COc1ccc(Cc2nnc(C(=O)NCCCN3CCN(c4ccccc4F)CC3)o2)cc1OC | 78%
Clc1ccc2c(c1)NC(c1ccncc1)=NC(c1cccs1)=N2 | 76%
Cc1cccc(CC(=O)N2CC(=O)Nc3ccc(Br)cc3C2c2ccc(F)cc2)c1 (stereo unspecified) | 43% (active)
CCOc1ccc(-c2nonc2NC(=O)c2ccccc2C)cc1 | 107%
Fc1ccc(-c2noc3ncnc(NCC4CCN(Cc5ccc(Cl)cc5)CC4)c23)cc1 | 72%
CCc1cccc(NC(=O)Cn2c(=O)n(CC3CCC(C(=O)NC)CC3)c(=O)c3sccc32)c1 (stereo unspecified) | 83%
COc1cc(SC)ccc1C(=O)NCc1ccccc1 | 95%
CCc1nnc(NC(=O)c2ccc(S(=O)(=O)N3CCc4ccccc4C3)cc2)s1 | 83%
COc1ccc(OCc2ccc(-c3nc(C#N)c(N4CCN(c5cccc(Cl)c5)CC4)o3)o2)cc1 | 75%
Cc1sc2c(c1C)c(=O)n(CCc1ccccc1)c(=O)n2Cc1cccc(F)c1 | 16% (active)
Cc1ccccc1CSc1nc2cccnc2n1Cc1ccc(C(=O)NCCc2cccs2)cc1 | 47% (active)
O=C(/C=C/c1ccc(F)cc1)Nc1nc2n(n1)C(c1ccc(Cl)cc1)C=C(c1ccccc1)N2 (stereo unspecified) | 33% (active)
CCc1cnc2c(c1SC(C(C)=O)C(=O)N(C)C)c(=O)n(C)c(=O)n2C (stereo unspecified) | 95%
